CHX counter: affects cycloheximide protein synthesis inhibition readout, counter-screen; 300,000 tested, 12% active; max response, %; cell reporter, cycloheximide protein synthesis inhibition counterscreen; in the data active = max response mostly above about 13%, no sharp cut-off; inactive = mostly below about 14%; note: read at 38.3 µM for the half of the compounds with a filed dose
FMDV antiviral: antivirals against foot and mouth disease virus; FMDV antiviral cell-based qHTS; Potency, µM (top dose mostly 57.9 µM), usual class: inhibitors; 410,000 tested, 1.2% active; AID 1159524; calls by dose curve; tested in HEK293T cells; note: read-out not given here; nearly all actives have a fitted effect of over 45% in size
Shiga toxin inh: inhibitors of Shiga toxin in Vero cells. Vero cells, Shiga toxin protein synthesis inhibition reporter. inhibition, % at 38.7 µM. 290,000 tested, 9.2% active. AID 2315; in the data active = inhibition mostly above about 28%, no sharp cut-off; inactive = mostly below about 43%
HCV inhibitor: blocks hepatitis C virus | Huh7.5.1 HCVcc-Cre infection, luciferase reporter, 44 h | Potency, µM (highest dose often 41.8 µM), usual class: inhibitors | 340,000 tested, 3.4% active; active = well fitted inhibition curve with a large enough effect; inconclusive = small, poorly fitted or top-dose-only effect, or another doubt; inactive = no such curve, though single readings can be large or run the other way
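Seed cells (1,000/well) for 4 h; treat with compound and infect with HCVcc-Cre, moi about 0.5. Incubate 44 h, then detect luciferase activity.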
MARV entry inh: blocks Marburg virus binding to or entry into cells; Marburg virus pseudotyped entry inhibition, cell reporter; 300,000 tested, 1.8% active; Potency, µM (top dose mostly 37.8 µM), hits mostly inhibitors; calls by dose curve; tested in HEK293 cells
Lassa entry inh: inhibitors of Lassa virus binding or cell entry | Lassa virus pseudotype entry inhibition, cell reporter | Potency, µM (series often up to 37.9 µM), actives largely listed as inhibitors | 300,000 tested, 1.2% active | AID 540256; calls by dose curve; tested in HEK293 cells; note: nearly all actives have a fitted effect of over 50% in size
Large screens that a line does not name were inactive; ! = a repeat was not active. Rows were chosen to be rich in hits. Some 13% of all compounds tested hit in one or more screens of this group.

COc1ccc(C(OC(=O)c2ccco2)C(=O)NC2CCCC2)cc1 (configuration not stated)	none
Nc1cc(=O)[nH]c(SCc2cccc(Cl)c2)n1	HCV inhibitor inconclusive
COc1ccc(-c2cc(C(=O)NCc3cccnc3)no2)cc1	CHX counter 43.2, Shiga toxin inh 73.0, Lassa entry inh inconclusive
O=C(Nc1ccc(Nc2ccncc2)cc1)c1ccc([N+](=O)[O-])cc1	FMDV antiviral inconclusive, HCV inhibitor 11.2µM (no result: MARV entry inh, Lassa entry inh)
CN(CCCN1CCCCC1)C(=O)CCc1nnc(C2CCCCC2)o1	MARV entry inh inconclusive
Oc1ccc(-c2[nH]ncc2-c2cnn(-c3ccccc3)c2)c(O)c1	none
CCN(CC)c1ccc(NC(=S)NCC2CCCO2)cc1 (configuration not stated)	CHX counter 27.7, Shiga toxin inh 101.1, MARV entry inh inconclusive
COc1ccc(N2CCN(C(=O)CCN3C(=S)NC(C)(C)CC3C)CC2)cc1 (configuration not stated)	none (no result: Lassa entry inh)
O=C(CSc1nnc(NC(=O)c2ccc(F)cc2F)s1)NC1CCCC1	CHX counter 22, HCV inhibitor inconclusive
CCOc1cc(/C=N/N2C(=O)NC3(CCCCC3)C2=O)cc(Br)c1O	none (no result: MARV entry inh, Lassa entry inh)
COc1cccc2cc(C(=O)NCc3ccco3)c(=O)oc12	CHX counter 34.3, Shiga toxin inh 73.8, MARV entry inh inconclusive
OCCOC1CCCc2oc(-c3ccccc3)c(C#CC3(O)CCCCC3)c21 (configuration not stated)	none (no result: CHX counter, Shiga toxin inh, HCV inhibitor, MARV entry inh, Lassa entry inh)
O=c1c2ccccc2[nH]c(=S)n1CCc1ccccc1	CHX counter 33, Shiga toxin inh 69, MARV entry inh inconclusive, Lassa entry inh inconclusive
Fc1ccc(-c2cn3cc(C(F)(F)F)cc(Cl)c3n2)cc1	CHX counter 28.4, Shiga toxin inh 103.0, HCV inhibitor inconclusive, MARV entry inh inconclusive, Lassa entry inh inconclusive
Cc1nn(-c2ccccn2)c2nc(-c3cccs3)cc(C(=O)NCc3ccco3)c12	CHX counter 19.0, HCV inhibitor 35.5µM
CN(C)CCCOc1ccc(C(C)(C)c2ccccc2)cc1	HCV inhibitor 11µM, MARV entry inh 13µM, Lassa entry inh inconclusive
CC1(C)CC(=O)c2sc(NS(=O)(=O)Cc3ccccc3)nc2C1	CHX counter 27, Shiga toxin inh 41
Cc1cccc(NC(=O)[C@@H](CC(C)C)NC(=O)[C@@H]2Cc3ccccc3CN2)c1	none (no result: MARV entry inh, Lassa entry inh)
CCCCC[C@H]1CN(C2CCCCC2)C(=O)[C@@H]1CC(=O)NCc1ccccc1	none (no result: MARV entry inh, Lassa entry inh)
COC(=O)C1CCN(C(=O)/C=C/c2ccc3c(c2)OCO3)CC1	CHX counter 15, Lassa entry inh inconclusive (no result: Shiga toxin inh)
CCN(CC)S(=O)(=O)c1ccc(/C=C/C(=O)Nc2ccc(Br)cc2F)cc1	FMDV antiviral 5.01µM, HCV inhibitor 2µM, MARV entry inh 6.51µM, Lassa entry inh 1.58µM
CC(=O)Nc1ccc(N2CCOCC2)c(Cl)c1	none (no result: MARV entry inh, Lassa entry inh)
CCOC(=O)c1c(C)c(-c2ccccc2)n(CC(=O)NC2CCCCCC2)c1C	MARV entry inh inconclusive (no result: CHX counter, Shiga toxin inh, HCV inhibitor, Lassa entry inh)
C=CCn1c(COc2cccc(C)c2C)nnc1SCC(=O)N1CCN(c2ccccc2)CC1	FMDV antiviral 18µM, HCV inhibitor inconclusive, MARV entry inh inconclusive, Lassa entry inh 5.6µM
O=C(CN1C(=O)C2C3CCC(C3)C2C1=O)NCc1ccco1 (configuration not stated)	Shiga toxin inh 42.8
Cc1ccc(CNc2ncnc3sc(C(=O)N4CCCCC4c4cccnc4)c(C)c23)o1 (configuration not stated)	none (no result: CHX counter, Shiga toxin inh, HCV inhibitor, MARV entry inh, Lassa entry inh)
Cc1ccc(C(=O)N2CCCC2)cc1S(=O)(=O)N1CCOCC1	none
O=C(NCCc1ccccc1)c1cccc(S(=O)(=O)N2CCCCC2)c1	CHX counter 28.4, Shiga toxin inh 39.8, MARV entry inh inconclusive
CC(=O)Nc1cccc(NC(=O)c2ccc3[nH]c(C)c(C)c3c2)c1	CHX counter 20, Shiga toxin inh 56, Lassa entry inh inconclusive
O=C(Nc1cccnc1Cl)c1cccc(F)c1	none (no result: FMDV antiviral, HCV inhibitor, MARV entry inh, Lassa entry inh)
Cc1cccc(CNC(=O)C(C)n2nc(C)c3c(C)n(-c4ccccc4)nc3c2=O)c1 (configuration not stated)	HCV inhibitor 10µM
N#C/C(=C\c1ccc(Sc2ccc(Cl)cc2)o1)c1nc2ccccc2[nH]1	HCV inhibitor inconclusive, MARV entry inh inconclusive
C=CCn1cccc(C(=O)Nc2cc(OC)cc(OC)c2)c1=O	CHX counter 26, MARV entry inh inconclusive, Lassa entry inh inconclusive
C/C(=N\NC(=O)CCn1nnc2ccccc21)c1cccs1	CHX counter 33, Shiga toxin inh 51
Cc1onc(-c2ccccc2)c1C(=O)Nc1ccc(Cl)cn1	MARV entry inh inconclusive
CCOc1ccc(-n2c(SCC(=O)Nc3ccc(Br)cc3)nc3n[nH]c(C)c3c2=N)cc1	HCV inhibitor inconclusive, MARV entry inh inconclusive
COc1ccccc1NC(=O)Nc1cc(C(C)(C)C)nn1C	none
COc1cccc(C(=O)OC(C)CN2CCCC2)c1 (configuration not stated)	none
Cc1ccn2cc(C(=O)Nc3nnc(C)s3)nc2c1	MARV entry inh inconclusive, Lassa entry inh inconclusive (no result: FMDV antiviral)
N/C(=N\OC(=O)c1ccc(Br)cc1)c1cccc([N+](=O)[O-])c1	CHX counter 25.9, Shiga toxin inh 20.2 (no result: MARV entry inh, Lassa entry inh)
O=C1NC(=O)N(c2ccccc2)C(=O)/C1=C/c1coc2ccc(O)cc2c1=O	CHX counter 24, FMDV antiviral inconclusive, Shiga toxin inh 28 (no result: MARV entry inh, Lassa entry inh)
c1ccc2[nH]c(-c3ccnc4ccccc34)nc2c1	CHX counter 27
COC(=O)C1=C(C)N(Cc2ccc3c(c2)OCO3)C(=O)C1	none
COc1ccc(C(=O)NCCNC(=O)c2ccc(OC)cc2)cc1	none (no result: CHX counter, Shiga toxin inh)
Cc1oc(C(C)(C)C)cc1C(=O)Nc1ccc2c(c1)OCO2	CHX counter 32.2, Shiga toxin inh 78.8, MARV entry inh inconclusive
O=C(NC(=S)Nc1ccc(Cl)cn1)c1cccs1	CHX counter 62.8, Shiga toxin inh 98.6, MARV entry inh inconclusive, Lassa entry inh inconclusive
O=C(CCSCc1ccccc1F)N1CCN(c2ccccn2)CC1	CHX counter 27.6, Shiga toxin inh 78.7 (no result: FMDV antiviral)
Cc1cc(S(=O)(=O)N2CCCC2)ccc1OCC(=O)Nc1ccccc1	none
CN(Cc1nc2ccc(Cl)cc2[nH]1)Cc1nc(-c2cnccn2)no1	none (no result: MARV entry inh, Lassa entry inh)
O=C(Nc1nc2cc3c(cc2s1)OCCO3)c1cccc(N2C(=O)CCC2=O)c1	CHX counter 20.6, Shiga toxin inh 35.7 (no result: MARV entry inh, Lassa entry inh)
O=c1[nH]cc(S(=O)(=O)N2CCCc3ccccc32)c(=O)[nH]1	MARV entry inh inconclusive (no result: CHX counter, Shiga toxin inh)
O=C(Cn1ncc2c3ccccc3n(Cc3ccccc3)c2c1=O)NCCCN1CCCC1	none (no result: MARV entry inh, Lassa entry inh)

Screening results as filed in PubChem.
